USP17 block: inhibitors of human USP17 deubiquitinase; A8MUK1; purified USP17, Ub-rhodamine cleavage fluorescence, 3 h; inhibition, % at 50 µM; 6.5% of 47,000 active
Target sequence (A8MUK1 whole entry, looked up): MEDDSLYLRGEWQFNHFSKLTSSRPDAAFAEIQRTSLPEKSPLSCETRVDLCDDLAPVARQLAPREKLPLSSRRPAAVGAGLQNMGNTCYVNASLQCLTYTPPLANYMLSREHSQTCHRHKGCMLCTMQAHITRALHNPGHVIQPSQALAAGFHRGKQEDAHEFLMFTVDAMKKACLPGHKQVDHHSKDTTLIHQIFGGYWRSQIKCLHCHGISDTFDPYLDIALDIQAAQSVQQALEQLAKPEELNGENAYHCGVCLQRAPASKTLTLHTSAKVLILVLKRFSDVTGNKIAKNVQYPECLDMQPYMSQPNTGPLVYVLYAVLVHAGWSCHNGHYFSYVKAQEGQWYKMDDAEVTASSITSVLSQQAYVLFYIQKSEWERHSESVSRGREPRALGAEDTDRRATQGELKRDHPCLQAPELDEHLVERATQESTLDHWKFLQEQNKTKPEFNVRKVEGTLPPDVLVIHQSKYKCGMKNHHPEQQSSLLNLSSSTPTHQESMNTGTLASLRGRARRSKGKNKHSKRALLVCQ
USP8 block: blocks human USP8 ubiquitin-rhodamine cleavage; P40818; purified USP8, Ub-rhodamine cleavage fluorescence, 30 min; inhibition, % at 20 µM; 4.2% of 47,000 active; AID 1645853
USP30 block: human USP30 deubiquitinase inhibition. purified USP30, Ub-rhodamine cleavage fluorescence. inhibition, % at 25 µM. 5.3% of 47,000 active
USP28 block: blocks human USP28 ubiquitin-rhodamine cleavage. Q96RU2. purified USP28, Ub-rhodamine cleavage fluorescence, 30 min. inhibition, % at 25 µM. 3% of 47,000 active
USP10 inh: blocks human USP10 ubiquitin-rhodamine cleavage | 1.1% of 47,000 active | inhibition, % at 20 µM | Q14694 | purified USP10, Ub-rhodamine fluorescence, 60 min
Hits are given with their value. A selection: hits, their analogues and other compounds. The true share with any hit is near 13%. No stated cut-off is given here; in the data, active means inhibition above about 30%; inactive means the rest.

For COc1ccc(N(Cc2nc3nc(C)cc(=O)n3[nH]2)S(=O)(=O)c2ccc(C)cc2)cc1 the results were USP17 block inactive, USP8 block inactive, USP30 block inactive, USP28 block inactive and USP10 inh inactive.
`COc1cccc(C(=O)NCc2[nH]nc3ccccc23)c1` gave USP17 block 57, USP8 block 84, USP30 block inactive, USP28 block inactive and USP10 inh inactive.
For CC(C)Cc1cc(-c2nnc3sc(-c4ccco4)nn23)n[nH]1 the results were USP17 block 73, USP8 block 35, USP30 block inactive, USP28 block 39 and USP10 inh inactive.
For CS(=O)(=O)c1ccccc1C(=O)NCCC(c1ccccc1)c1ccccc1 the results were USP17 block inactive, USP8 block inactive, USP30 block inactive, USP28 block inactive and USP10 inh inactive.
Cc1nn(-c2ccc(F)cc2)c2c1C(C(=O)c1ccc3c(c1)OCO3)CC(=O)N2 (stereo unspecified) was read as USP17 block inactive, USP8 block inactive, USP30 block inactive, USP28 block inactive and USP10 inh inactive.
For COc1ccc2nc(N3CC(C(=O)Nc4ccc(C(N)=O)cc4)C3)sc2c1 the results were USP17 block 64.9, USP8 block inactive, USP30 block 61.6, USP28 block 32.5 and USP10 inh inactive.
For Cc1ccc(NC(=O)C2CCCN(C(=O)c3cc(-c4cccnc4)n[nH]3)C2)cc1 (stereo unspecified) the results were USP17 block inactive, USP8 block inactive, USP30 block inactive, USP28 block inactive and USP10 inh inactive.
For CCN(CC)C(=O)Cn1cc(S(=O)(=O)Cc2c(F)cccc2Cl)c2ccccc21 the results were USP17 block inactive, USP8 block inactive, USP30 block 38, USP28 block inactive and USP10 inh inactive.
For CCOC(=O)c1cnn(-c2ccc(C(=O)Nc3ccc(C)c(Cl)c3)cc2)c1N the results were USP17 block 62, USP8 block inactive, USP30 block inactive, USP28 block inactive and USP10 inh inactive.
O=C(NC1CCCCC1)c1cccc(S(=O)(=O)N2CC(c3ccccc3)CC2=O)c1 (stereo unspecified) was read as USP17 block inactive, USP8 block inactive, USP30 block 31, USP28 block inactive and USP10 inh inactive.
Cc1cc(Nc2cccc(C(=O)Nc3ccccc3C)c2)n2nc(-c3cccnc3)nc2n1 was read as USP17 block inactive, USP8 block inactive, USP30 block 46, USP28 block inactive and USP10 inh inactive.
Screening COc1ccc(NC(=O)CSc2nnc(Cc3cccc4ccccc34)n2C)cc1 returned USP17 block inactive, USP8 block inactive, USP30 block inactive, USP28 block 60 and USP10 inh inactive.
For COc1c(C(CC(C)C)OC(C)=O)ccc(Oc2c(O)cc(C)cc2C=O)c1C(=O)O (stereo unspecified) the results were USP17 block 35, USP8 block inactive, USP30 block inactive, USP28 block inactive and USP10 inh inactive.
`O=C1COc2ccc(C(=O)c3ccccc3C(=O)NC3CCCCC3)cc2N1` gave USP17 block inactive, USP8 block inactive, USP30 block inactive, USP28 block inactive and USP10 inh inactive.
Screening COc1ccc2[nH]c(CN3CCOC(c4nc(C)cc(C)n4)C3)cc2c1 (stereo unspecified) returned USP17 block inactive, USP8 block inactive, USP30 block inactive, USP28 block inactive and USP10 inh inactive.
`OC(c1ccc2c(c1)OCO2)c1ncc(-c2ccc(Cl)cc2)[nH]1` (stereo unspecified) gave USP17 block inactive, USP8 block inactive, USP30 block inactive, USP28 block inactive and USP10 inh inactive.
Screening COc1cccc2c1C(=O)c1ccc3c(c1C2=O)C(=O)C[C@@H](C)[C@@H]3O returned USP17 block 45, USP8 block inactive, USP30 block inactive, USP28 block inactive and USP10 inh inactive.
`Cc1ccn2cc(-c3ccc(NC(=O)C(C)C)cc3)nc2n1` gave USP17 block inactive, USP8 block inactive, USP30 block inactive, USP28 block inactive and USP10 inh inactive.
O=C(/C=C/c1ccccc1)Nc1ccc(SC(C(=O)Nc2ccc3c(c2)OCO3)c2ccccc2)cc1 (stereo unspecified) was read as USP17 block inactive, USP8 block inactive, USP30 block inactive, USP28 block inactive and USP10 inh inactive.
`CCNC(=O)c1cccc(NC(=O)c2cc(Cl)c3c(c2)OCO3)c1` gave USP17 block inactive, USP8 block inactive, USP30 block inactive, USP28 block 31 and USP10 inh inactive.
`Cc1ccccc1NC(=O)C1CCCN(S(=O)(=O)Cc2ccc(F)cc2)C1` (stereo unspecified) gave USP17 block inactive, USP8 block inactive, USP30 block inactive, USP28 block inactive and USP10 inh inactive.
For Cc1cc(-c2noc(-c3cccnc3)n2)c2ccccc2n1 the results were USP17 block 39.7, USP8 block inactive, USP30 block inactive, USP28 block inactive and USP10 inh inactive.
`O=C(CN1CC2(CCOCC2)Oc2ccc(Cl)cc2C1=O)NC1CCCC1` gave USP17 block inactive, USP8 block inactive, USP30 block inactive, USP28 block inactive and USP10 inh inactive.
COC(=O)c1ccc(CSc2nc(-c3ccc(OC)cc3)nc3c2c(=O)n(C)c(=O)n3C)o1 was read as USP17 block inactive, USP8 block inactive, USP30 block inactive, USP28 block inactive and USP10 inh inactive.
Screening Cc1cc(NC(=O)C2(c3ccc(F)cc3)CCCC2)n(-c2nc3ccccc3[nH]2)n1 returned USP17 block inactive, USP8 block 70, USP30 block inactive, USP28 block inactive and USP10 inh inactive.
`Cc1cc(N2C(=O)OCC2C(C)C)nc(C2CCN(S(C)(=O)=O)CC2)n1` (stereo unspecified) gave USP17 block inactive, USP8 block inactive, USP30 block inactive, USP28 block inactive and USP10 inh inactive.
Cc1ccccc1CC(=O)Nc1nnc(C2CC2)s1 was read as USP17 block 41.3, USP8 block inactive, USP30 block inactive, USP28 block inactive and USP10 inh inactive.
For Cc1cc(C)nc(SCc2cc(=O)c(OC(=O)c3ccc(F)c(F)c3)co2)n1 the results were USP17 block inactive, USP8 block 34, USP30 block inactive, USP28 block inactive and USP10 inh inactive.
`O=C(C1CCC1)N1CCCC1c1ccnc(Nc2cnccn2)n1` (stereo unspecified) gave USP17 block inactive, USP8 block 44, USP30 block inactive, USP28 block inactive and USP10 inh inactive.
`Cc1nnc(NC(=O)c2cn(-c3ccc(Br)cc3)nn2)s1` gave USP17 block inactive, USP8 block inactive, USP30 block 34.1, USP28 block inactive and USP10 inh inactive.
`O=C(O)c1ccc(C2Cc3c([nH]c(=O)[nH]c3=O)O2)cc1` (stereo unspecified) gave USP17 block inactive, USP8 block inactive, USP30 block 75, USP28 block 78 and USP10 inh inactive.
Screening CCOC(=O)c1nc(Cn2c(C(F)(F)F)nc3ccccc32)no1 returned USP17 block inactive, USP8 block inactive and USP10 inh inactive.
For CC1CS(=O)(=O)N(c2ccc(C(=O)Nc3ccc4c(c3)OCCO4)cc2)C1=O (stereo unspecified) the results were USP17 block 56, USP8 block inactive, USP30 block inactive, USP28 block 79 and USP10 inh inactive.
